The campaign covered roughly 140,000 compounds. About 4,300 (3.1%) were called active. About 21% were inconclusive and are not listed. Many of the other results were omitted from the sample, so actives are more common in it than they were. Values without a mark were called inactive.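 The calls were made as follows: active = readout at or below -70, meaning at least 70% loss of cells showing the perinucleolar compartment, a nuclear body marking cancer cells; inconclusive = readout between -30 and a set limit; inactive = the rest.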
assay: High Content Assay for Compounds that inhibit the Assembly of the Perinucleolar Compartment; details: PC3M PTB-GFP, PNC prevalence imaging, 16 h; at 10 µM; active compounds read low;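 also: plate controls were DMSO wells for no effect and camptothecin positive control wells for full effect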
Text: High Content Assay for Compounds that inhibit the Assembly of the Perinucleolar Compartment NIH Chemical Genomics Center [NCGC] NIH Molecular Libraries Probe Centers Network [MLPCN] MLPCN Grant: MH082371-01A2 Assay Submitter (PI): Sui Huang, Northwestern University, Feinberg School of Medicine, Cell and Molecular Biology, Chicago, Illinois. The perinucleolar compartment (PNC) is a non-membrane-bound nuclear subdomain that is associated with but structurally distinct from the nucleolus. The PNC is a heritable trait, in which the number of PNCs per cell in daughter cells often mimics that of their mother cells. The PNC is heterogeneous in shape, is stable through interphase, disassembles during mitosis, and reassembles in early G1. The PNC is concentrated with newly synthesized RNA polymerase III (pol III) RNAs (MRP RNA, RNAse P H1 RNA, hY RNAs[hY1, 2, 5], Alu RNA, and SRP [7SL] RNA) and RNA binding proteins (nucleolin, PTB, CUG-BP, KSRP, Raver1, Raver2, and Rod). […] Extensive in vitro studies have shown that the PNC is unique to tumor cells and preferentially forms in tumor cells derived from solid tissues. Examination of cancer cell lines from various origins and malignant capacities has shown that PNC prevalence correlates with the malignancy of tumors and has the potential to be developed as a pan-cancer prognostic marker. […] Although the PNC is associated with a DNA locus and a handful of components have been identified, much remains to be investigated regarding the structure and function of the PNC and its mechanistic link to cancer. We have previously shown that PNC prevalence reduction is a valid strategy to identify compounds that can be used to study the structure and function of the PNC. It is necessary, however, to create a screening platform that is able to test a large number of compounds in an automated fashion. Here we report the development and robustness of an automated whole-cell phenotypic image-based screening assay that is capable of identifying such compounds.
PNC High Content Imaging Assay Procedure: 1. Cells at a density of 75-90% confluency in T175 flasks were harvested using 7 ml TrypLE Express cell dissociation reagent. After dissociation (5 minutes room temperature incubation) 10 ml of complete media was added to the TrypLE/cell suspension. The liquid was transferred to a 50 ml Conical tube and cells were pelleted at 1000 RPM for 5 min. Supernatant was removed and cells were resuspended to a final density of 150-200 cells/ul in complete media. 2. Cells were plated in 5 ul volume (750-1000 cells/well) into 1536 well Black uclear Aurora Low Base plates and allowed to recover and adhere at 37 C in a humidified 5% CO2 incubator for 4 hours. 3. After 4 hour incubation, compound libraries (23 nl of […] in columns 5-48) were transferred to the plates in duplicate using a 1536 well pintool. Camptothecin positive control (59 uM final) was added to column 2 and 1:3 dilutions of camptothecin was added to column 3. DMSO negative controls were present in columns 1 and 4. 4. After a 16 hour incubation in the 37 C incubator, cells were fixed by the addition of 4 ul of 6% EM grade paraformaldehyde (containing 0.1% triton X 100) directly to the cells. The plates were incubated at room temperature for 20 minutes. The liquid was removed using a 32 channel Kalypsys aspirator and the fixed cells were washed twice with 5 ul PBS followed by a final addition of 5 ul PBS containing 1 ug/ml Hoechst 33342. 5. Fixed plates were sealed and sotred at 4C until imaged. 6. Plates were imaged on an InCell 1000 automated microscope using a 20 x objective, a standard FITC filter set, no camera binning, and an exposure time of ~100-150 msec/well. 7. Data analysis. PNC prevalence was determined using the Multitarget analysis module from InCell Workstation software (V3.5 ) and analysis was run on a quad core workstation using the Incell Developer Toolbox (V1.7). […]

Structure (SMILES) | activity change (PNC), negative = inhibition
CC(C)(C)NC(=O)C(=O)NCc1ccncc1 | -17.6%
CCOC(=O)c1ccc(N/C(=N/S(=O)(=O)c2ccccc2)c2ccccc2)cc1 | 3.77%
CC1CCCCN1S(=O)(=O)c1ccc(S(=O)(=O)N(CC(=O)Nc2ccccc2)Cc2cccs2)cc1 (centres undefined) | -17.2%
COc1ccccc1N1CCN(CC(=O)NC(=O)NCc2ccco2)CC1 | -19.8%
COc1ccc(Nc2cc(C)nc(-n3nc(C)cc3C)n2)cc1 | -93.3% (active)
CCc1ccc(NC(=O)CSc2nc3ccccc3c(=O)n2CCN2CCOCC2)cc1 | -23.7%
Cc1cc(C(=O)COC(=O)CNC(=O)c2ccc(F)cc2)c(C)n1Cc1ccco1 | 8.75%
CCn1c(=N)n(CC(=O)c2cccc(OC)c2)c2ccccc21 | -117% (active)
CCc1nccn1S(=O)(=O)c1cccc([N+](=O)[O-])c1 | 10%
COC(=O)c1cc(NC(=O)Cc2ccccc2[N+](=O)[O-])ccc1Cl | -21.5%
O=C(Nc1nnc(SCc2ccc(Cl)cc2Cl)s1)C1COc2ccccc2O1 (centres undefined) | 43%
COc1ccc(NC(=S)NCc2cccs2)c(OC)c1 | -5.37%
O=C(NC(=S)Nc1ccc2oc(=O)ccc2c1)c1ccc(-c2cccc(Cl)c2Cl)o1 | -8.36%
CCCCCC(=O)Nc1ccc(S(=O)(=O)Nc2ccc(Cl)nn2)cc1 | 31.2%
CCCc1cc(-c2nc(-c3ccc(C)cc3)cs2)ccn1 | 10.4%
CCc1cccc(NC(=O)CCC(=O)O)c1 | -102% (active)
Cc1ccc(N2C(=O)C(NC(=O)c3c(F)cccc3F)(C(F)(F)F)C3=C2CC(C)(C)CC3=O)cc1 (centres undefined) | -6.53%
O=C(CCCN1C(=O)C2C3C=CC(C3)C2C1=O)N1CCN(c2ccccc2)CC1 (centres undefined) | -106% (active)
O=C(Cc1ccccc1)NNS(=O)(=O)c1ccc([N+](=O)[O-])cc1 | 3.03%
COc1ccccc1C1SCCN1C(=O)c1ccc([N+](=O)[O-])cc1 (centres undefined) | 15%
CCCCn1c(SCc2ncc(-c3ccccc3)o2)nc2cc(S(N)(=O)=O)ccc21 | 27%
NS(=O)(=O)c1ccc(NS(=O)(=O)/C=C/c2ccccc2)cc1 | -5.65%
CC(=O)Nc1ccc(S(=O)(=O)NC(C)C(=O)OCC(=O)NC2CCCC2)cc1 (centres undefined) | 5.59%
Cc1ccccc1NC(=O)CNc1ccccc1N1CCCCC1 | -94.9% (active)

Structure (SMILES) | activity change (PNC), negative = inhibition
Cc1cccc(OCCNC(=S)NC(=O)c2cccnc2)c1 | 17.2%
O=C(/C=C/c1ccc([N+](=O)[O-])cc1)NCCSCc1ccco1 | 85.9%
COc1ccc(NC(=O)Nc2ccc3nc(C)c(C)nc3c2)cc1 | 5.41%
C=CCOc1ccc(/C=N/NC(=O)C(C)Sc2ccccn2)cc1OCC (centres undefined) | 17.5%
N#CC1=C(SCc2ccccc2)NC(=O)C(C#N)C12CCCC2 (centres undefined) | 9.75%
N=c1c2c(-c3ccccc3)c(-c3ccccc3)oc2ncn1Cc1ccco1 | 34.2%
O=C(O)c1ccc(NC(=O)c2cccs2)cc1 | -100% (active)
CCOC(=O)C1=C(C)N=c2s/c(=C\C(=O)OC)c(=O)n2C1c1ccc(OC)cc1 (centres undefined) | 0.912%
CCOc1cccc(-c2nnc3sc(COc4ccc(OC)cc4)nn23)c1 | -29.7%
CC(NC(=O)c1cc(-c2ccccc2)on1)c1ccccc1 (centres undefined) | -97.3% (active)
CC(NC(=S)Nc1ccc(S(N)(=O)=O)cc1)c1ccc2c(c1)OCO2 (centres undefined) | -20.3%
CC(C)Nc1nc(N(c2ccccc2)c2ccccc2)nc(-n2ccnc2)n1 | -4.69%
O=C(NCCc1ccccc1)/C(=C\c1ccc([N+](=O)[O-])cc1)NC(=O)c1ccccc1 | -6.81%
Cc1cccc(NC(=O)C2CCN(S(=O)(=O)c3cccc4cccnc34)CC2)c1 | 20.6%
CC(=O)c1c(Nc2ccccc2)sc(C(=O)c2ccccc2)c1C | 73.7%
CCC1(CC)Cc2ccccc2-c2nc3ccccc3c(=O)n21 | 35.3%
Cc1ccn(CC(=O)N2N=C(C(F)F)CC2(O)C(F)F)n1 (centres undefined) | 3.67%
COc1ccc(S(=O)(=O)N2CCC(C(=O)N3CCOCC3)CC2)cc1OC | -7.88%
O=C(O)C1CC(=O)N(Cc2cccnc2)C1 (centres undefined) | -9.97%
CN(CC(=O)NCCc1ccccc1)S(=O)(=O)c1cnc[nH]1 | -5.8%
Cc1ccc(S(=O)(=O)NCc2csc(C)n2)c(C)c1 | 36.5%
O=C(NNC1CC(=O)N(c2cccc(Cl)c2)C1=O)c1cccnc1 (centres undefined) | -121% (active)
Cc1noc(COc2ccccc2OCc2onc(C)c2Cl)c1Cl | -100% (active)
Clc1cccc(CN2COc3c(cc(Cl)c4cccnc34)C2)c1 | -27.1%

Structure (SMILES) | activity change (PNC), negative = inhibition
CC(=O)c1ccc(Oc2cc(C)nc(-n3nc(C)cc3C)n2)cc1 | -86.2% (active)
Cc1cc(Oc2ccc(Cl)cc2)nc(SCC(=O)c2ccccc2)n1 | 16.7%
Cc1ccc2[nH]c(C(=O)O)c(NC(=O)c3ccccc3[N+](=O)[O-])c2c1 | 17.5%
CC(C)C(=O)NC(=S)Nc1ccccc1F | 28.8%
Cc1c(C(=O)N2CCOCC2)[nH]c2ccc(OCc3ccccc3)cc12 | -12.2%
Cc1cc([N+](=O)[O-])nn1CC(=O)Nc1ccc(Cc2ccncc2)cc1 | -5.96%
OCCCN1c2ccccc2Nc2nnc(-c3ccccc3)cc21 | -15.1%
O=C(CN1C(=O)NC2(CCCCCC2)C1=O)NCc1cccs1 | -4.41%
CCc1ccc(-c2cc(C(=O)NN3CCN(C)CC3)c3ccccc3n2)cc1 | -5.44%
CC(C)(C)c1ccc(NC(=O)COC(=O)CCc2nc3ccccc3c(=O)[nH]2)cc1 | -24.2%
O=C(NC1=NCCS1)[C@H](Cc1ccccc1)N1C(=O)c2ccccc2C1=O | 5.11%
Cc1cc(C)nc(NC(=O)c2cccc([N+](=O)[O-])c2)c1 | 69%
C=C(C)c1cccc(C(C)(C)NC(=O)NC2CCCC2)c1 | 24%
COc1cc2c(cc1OC)C(Nc1ccc(S(N)(=O)=O)cc1)=NC(C)(C)C2 | -18.6%
COc1cccc(NC(=O)Cn2cnc3sc(C)c(S(=O)(=O)N4CCN(C)CC4)c3c2=O)c1 | -100% (active)
COc1ccc(-c2ccnc(SCC(=O)N3CCOCC3)n2)cc1 | -100% (active)
COc1ccc(C/C(C)=N/NC(=O)c2cc(C)oc2C)cc1 | 15.4%
CN(CC(=O)Nc1ccc(S(=O)(=O)N2CCCC2)cc1)Cc1ccc(Cl)c(Cl)c1 | 14.3%
Nc1cccc(-c2cc(-c3ccccc3)nc(-c3cccc(N)c3)n2)c1 | -112% (active)
O=C(CN1C(=O)c2cccc3cccc(c23)C1=O)N1CCCCC1 | -26%
COc1cc(NS(=O)(=O)c2ccc(N/C=C(\C=O)c3nc4cc(Cl)ccc4o3)cc2)nc(OC)n1 | -105% (active)
CCC1(C(=O)c2ccccc2)C(c2cccc([N+](=O)[O-])c2)C1(C(=O)OC)C(=O)OC (centres undefined) | -9.15%
CCOc1ccccc1N1CCN(C(=S)Nc2ccc(S(N)(=O)=O)cc2)CC1 | -28.8%
Cc1ccccc1C1=NC(C(F)(F)F)(C(F)(F)F)c2c(n(-c3ccc(F)cc3)c(=O)[nH]c2=O)N1 | -9.65%

Structure (SMILES) | activity change (PNC), negative = inhibition
Cc1nnc(NC(=O)/C=C/c2ccco2)s1 | -22.5%
CC(NC(=O)Nc1ccccc1)c1ccccc1 (centres undefined) | -11.3%
Cc1cc(NC(=O)Nc2ccccc2)n(-c2ccccc2)n1 | 15.1%
Cc1ccnc(N2CCCC(C(=O)Nc3cc(F)ccc3C)C2)n1 (centres undefined) | -22.4%
Cc1nc(SCC(=O)Nc2cc(C)on2)c2c3c(sc2n1)CCCC3 | -9.46%
O=C(CC(NS(=O)(=O)c1ccc(Cl)cc1)c1ccco1)NC1CCCC1 (centres undefined) | -84.2% (active)
CCOC(=O)C1=C(C)NC(C)=C(C(=O)OCC)C1C1=COCCO1 | 12%
CC1(C)C2CC=C(/C=N/NC(=O)c3ccc(Cl)cc3)C1C2 (centres undefined) | 14.2%
CC(C)C[C@H](NC(=O)Nc1cccc(C(F)(F)F)c1)C(=O)O | -100% (active)
COc1ccc(S(=O)(=O)NC(C)C(=O)Nc2cccc([N+](=O)[O-])c2)cc1 (centres undefined) | -19.9%
COc1ccc2c(-c3ccccc3)cc(SCC(=O)N(C)C3CCS(=O)(=O)C3)nc2c1 (centres undefined) | 46.3%
CCCCOC(=O)Nc1nccs1 | 243%
COc1cccc(CNCCc2c[nH]c3ccccc23)c1OCc1ccccc1F | 9.41%
NC1=NC(=O)C(Cc2cccc(Cl)c2)S1 (centres undefined) | 22.5%
CCOC(=O)c1ccc(NC(=O)CSc2nnc(COc3ccccc3OC)n2C)cc1 | -83.9% (active)
O=C(NCc1ccccc1Cl)C1CCC(CNc2c(N3CCCCC3)c(=O)c2=O)CC1 (centres undefined) | 42.7%
CO/N=C/c1ccc(N2CCN(C(=O)c3cccc(Cl)c3)CC2)c([N+](=O)[O-])c1 | 77.9%
Cc1ccc(/C=N/NC(=O)COc2ccccc2-c2ccccc2)cc1 | -125% (active)
Cc1cc(=O)oc2ccc(OCC(=O)O)cc12 | 55.8%
COc1ccc(-n2nc3c(c2NC(=O)Cc2cccc(C)c2)CS(=O)C3)cc1 (centres undefined) | 1.65%
O=C(Nc1ccc(N2C(=O)c3cccc4cccc(c34)C2=O)cc1)c1ccc(N2CCCCC2)c([N+](=O)[O-])c1 | 12%
O=C(c1ccc(Cl)c(Cl)c1)N1CCCC1 | 50.1%
